# Data taken from PMC11006913.
# Numbering of substitutions follows the chain as printed.
# Experiments:
# Assay in all cases: PBM; 200 nM protein, PBS
# Conditions in all cases: dsDNA, one strand shown
# [1] = molecular target: T1, NKX2-4 (Homo sapiens, UniProt Q9H2Z4 175-261, P217L)
# T1 sequence: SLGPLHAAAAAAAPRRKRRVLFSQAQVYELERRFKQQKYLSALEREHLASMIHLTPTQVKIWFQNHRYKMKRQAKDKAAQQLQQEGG
# [2] = molecular target: T2, NKX2-4 (Homo sapiens, UniProt Q9H2Z4 175-261)
# T2 sequence: T1 sequence with L43P
# [3] = molecular target: T3, NKX2-4 (Homo sapiens, UniProt Q9H2Z4 175-261, R246Q)
# T3 sequence: T1 sequence with L43P, R72Q
# [4] = molecular target: T4, NKX2-4 (Homo sapiens, UniProt Q9H2Z4 175-261, T231S)
# T4 sequence: T1 sequence with L43P, T57S
# [5] = molecular target: T5, NKX2-6 (Homo sapiens, UniProt A6NCS4 118-204, R150C)
# T5 sequence: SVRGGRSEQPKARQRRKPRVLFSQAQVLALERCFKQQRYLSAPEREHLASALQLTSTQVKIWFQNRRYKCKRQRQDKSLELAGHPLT
# [6] = molecular target: HOXC10 (Homo sapiens, UniProt Q9NYD6 254-340)
# [7] = molecular target: ALX4 (Homo sapiens, UniProt Q9H161 200-286)
# [8] = molecular target: ALX4 (Homo sapiens, UniProt Q9H161 200-286, Q225E)
# [9] = molecular target: T6, NKX2-6 (Homo sapiens, UniProt A6NCS4 118-204)
# T6 sequence: T5 sequence with C33R
# [10] = molecular target: T7, NKX2-6 (Homo sapiens, UniProt A6NCS4 118-204, F151L)
# T7 sequence: T5 sequence with C33R, F34L
# [11] = molecular target: T8, PAX4 (Homo sapiens, UniProt O43316 9-242, R200K)
# T8 sequence: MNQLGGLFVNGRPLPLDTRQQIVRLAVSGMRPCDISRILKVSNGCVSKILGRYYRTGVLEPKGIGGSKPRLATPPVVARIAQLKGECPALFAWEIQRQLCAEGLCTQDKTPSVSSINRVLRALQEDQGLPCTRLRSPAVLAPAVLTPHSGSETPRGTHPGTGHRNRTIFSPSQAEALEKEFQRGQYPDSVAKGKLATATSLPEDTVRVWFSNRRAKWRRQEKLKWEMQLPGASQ
# [12] = molecular target: PRRX1 (Homo sapiens, UniProt P54821 80-166, F113S)
# [13] = molecular target: T9, PAX4 (Homo sapiens, UniProt O43316 9-242)
# T9 sequence: T8 sequence with K192R
# [14] = molecular target: ALX1 (Homo sapiens, UniProt Q15699 118-204, L144V)
# [15] = molecular target: T10, PAX4 (Homo sapiens, UniProt O43316 9-242, R200Q)
# T10 sequence: T8 sequence with K192Q
# [16] = molecular target: ALX1 (Homo sapiens, UniProt Q15699 118-204, L144R)
# [17] = molecular target: T11, PAX4 (Homo sapiens, UniProt O43316 9-242, F177V)
# T11 sequence: T8 sequence with F169V, K192R
# [18] = molecular target: T12, PAX4 (Homo sapiens, UniProt O43316 9-242, F177Y)
# T12 sequence: T8 sequence with F169Y, K192R
# [19] = molecular target: T13, PAX4 (Homo sapiens, UniProt O43316 9-242, R227W)
# T13 sequence: T8 sequence with K192R, R219W
# [20] = molecular target: ALX1 (Homo sapiens, UniProt Q15699 118-204)
# [21] = molecular target: PRRX1 (Homo sapiens, UniProt P54821 80-166)
# [22] = molecular target: PITX2 (Homo sapiens, UniProt Q99697 72-157)
# [23] = molecular target: T14, VENTX (Homo sapiens, UniProt O95231 78-163, R121Q)
# T14 sequence: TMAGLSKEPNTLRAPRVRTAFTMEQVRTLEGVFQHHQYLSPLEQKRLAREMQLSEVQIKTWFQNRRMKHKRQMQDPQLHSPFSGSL
# [24] = molecular target: T15, VENTX (Homo sapiens, UniProt O95231 78-163)
# T15 sequence: T14 sequence with Q44R
# [25] = molecular target: T16, VENTX (Homo sapiens, UniProt O95231 78-163, Y115F)
# T16 sequence: T14 sequence with Y38F, Q44R
# [26] = molecular target: ALX3 (Homo sapiens, UniProt O95076 139-225, N203Q)
# [27] = molecular target: ALX3 (Homo sapiens, UniProt O95076 139-225)
# [28] = molecular target: VAX1 (Homo sapiens, UniProt Q5SQQ9 86-172)
# [29] = molecular target: ALX3 (Homo sapiens, UniProt O95076 139-225, L168Q)
# [30] = molecular target: ALX3 (Homo sapiens, UniProt O95076 139-225, L168V)
# [31] = molecular target: VAX1 (Homo sapiens, UniProt Q5SQQ9 86-172, T142I)
# [32] = molecular target: ALX3 (Homo sapiens, UniProt O95076 139-225, N203S)
# [33] = molecular target: VAX1 (Homo sapiens, UniProt Q5SQQ9 86-172, K157R)
# [34] = molecular target: HOXA2 (Homo sapiens, UniProt O43364 129-215, R185T)
# [35] = molecular target: MSX2 (Homo sapiens, UniProt P35548 130-214, R199I)
# [36] = molecular target: HOXA2 (Homo sapiens, UniProt O43364 129-215, R185K)
# [37] = molecular target: MSX2 (Homo sapiens, UniProt P35548 130-214)
# [38] = molecular target: MSX2 (Homo sapiens, UniProt P35548 130-214, F161Y)
# [39] = molecular target: HOXA2 (Homo sapiens, UniProt O43364 129-215, Y150S)
# [40] = molecular target: HOXA2 (Homo sapiens, UniProt O43364 129-215)
# HOXA2 (Homo sapiens, UniProt O43364 129-215), sequence (O43364 129-215): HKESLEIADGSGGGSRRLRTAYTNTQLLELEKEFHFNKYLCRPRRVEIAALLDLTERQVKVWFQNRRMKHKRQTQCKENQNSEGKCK
# ALX4 (Homo sapiens, UniProt Q9H161 200-286, Q225E), sequence (Q9H161 200-286 Q225E): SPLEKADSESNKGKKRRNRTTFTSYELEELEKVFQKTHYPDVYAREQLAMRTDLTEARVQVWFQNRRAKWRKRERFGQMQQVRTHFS
# ALX4 (Homo sapiens, UniProt Q9H161 200-286), sequence (Q9H161 200-286): as the sequence (Q9H161 200-286 Q225E) above, with E26Q counted along it
# ALX1 (Homo sapiens, UniProt Q15699 118-204), sequence (Q15699 118-204): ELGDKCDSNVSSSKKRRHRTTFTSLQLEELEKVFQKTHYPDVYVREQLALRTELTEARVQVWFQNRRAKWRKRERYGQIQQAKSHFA
# PRRX1 (Homo sapiens, UniProt P54821 80-166, F113S), sequence (P54821 80-166 F113S): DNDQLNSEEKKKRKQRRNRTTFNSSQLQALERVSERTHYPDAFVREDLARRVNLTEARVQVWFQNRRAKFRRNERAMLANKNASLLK
# HOXC10, sequence (Q9NYD6 254-340): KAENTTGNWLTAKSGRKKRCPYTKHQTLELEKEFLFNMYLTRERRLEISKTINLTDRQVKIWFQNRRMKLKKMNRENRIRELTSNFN
# PRRX1 (Homo sapiens, UniProt P54821 80-166), sequence (P54821 80-166): as the sequence (P54821 80-166 F113S) above, with S34F counted along it
# ALX1 (Homo sapiens, UniProt Q15699 118-204, L144V), sequence (Q15699 118-204 L144V): as the sequence (Q15699 118-204) above, with L27V counted along it
# ALX1 (Homo sapiens, UniProt Q15699 118-204, L144R), sequence (Q15699 118-204 L144R): as the sequence (Q15699 118-204) above, with L27R counted along it
# ALX3 (Homo sapiens, UniProt O95076 139-225), sequence (O95076 139-225): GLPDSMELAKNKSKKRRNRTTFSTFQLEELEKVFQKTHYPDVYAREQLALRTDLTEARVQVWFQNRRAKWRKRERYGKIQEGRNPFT
# HOXA2 (Homo sapiens, UniProt O43364 129-215, Y150S), sequence (O43364 129-215 Y150S): as the sequence (O43364 129-215) above, with Y22S counted along it
# HOXA2 (Homo sapiens, UniProt O43364 129-215, R185T), sequence (O43364 129-215 R185T): as the sequence (O43364 129-215) above, with R57T counted along it
# VAX1 (Homo sapiens, UniProt Q5SQQ9 86-172, K157R), sequence (Q5SQQ9 86-172 K157R): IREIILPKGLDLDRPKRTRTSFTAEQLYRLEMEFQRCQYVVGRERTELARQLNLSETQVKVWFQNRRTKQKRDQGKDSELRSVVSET
# MSX2 (Homo sapiens, UniProt P35548 130-214), sequence (P35548 130-214): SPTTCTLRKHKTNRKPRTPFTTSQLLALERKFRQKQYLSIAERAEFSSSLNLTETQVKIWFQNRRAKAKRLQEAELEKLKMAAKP
# HOXA2 (Homo sapiens, UniProt O43364 129-215, R185K), sequence (O43364 129-215 R185K): as the sequence (O43364 129-215) above, with R57K counted along it
# ALX3 (Homo sapiens, UniProt O95076 139-225, L168V), sequence (O95076 139-225 L168V): as the sequence (O95076 139-225) above, with L30V counted along it
# ALX3 (Homo sapiens, UniProt O95076 139-225, N203Q), sequence (O95076 139-225 N203Q): as the sequence (O95076 139-225) above, with N65Q counted along it
# MSX2 (Homo sapiens, UniProt P35548 130-214, R199I), sequence (P35548 130-214 R199I): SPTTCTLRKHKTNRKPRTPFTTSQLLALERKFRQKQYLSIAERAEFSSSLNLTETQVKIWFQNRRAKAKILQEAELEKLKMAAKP
# VAX1 (Homo sapiens, UniProt Q5SQQ9 86-172, T142I), sequence (Q5SQQ9 86-172 T142I): as the sequence (Q5SQQ9 86-172 K157R) above, with T57I, R72K counted along it
# VAX1 (Homo sapiens, UniProt Q5SQQ9 86-172), sequence (Q5SQQ9 86-172): as the sequence (Q5SQQ9 86-172 K157R) above, with R72K counted along it
# ALX3 (Homo sapiens, UniProt O95076 139-225, N203S), sequence (O95076 139-225 N203S): as the sequence (O95076 139-225) above, with N65S counted along it
# MSX2 (Homo sapiens, UniProt P35548 130-214, F161Y), sequence (P35548 130-214 F161Y): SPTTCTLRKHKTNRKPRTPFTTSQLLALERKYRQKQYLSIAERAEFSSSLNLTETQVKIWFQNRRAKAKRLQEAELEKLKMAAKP
# ALX3 (Homo sapiens, UniProt O95076 139-225, L168Q), sequence (O95076 139-225 L168Q): as the sequence (O95076 139-225) above, with L30Q counted along it
sequence,measurement,setting,value
AGTATCTC,binding signal,[1],"11.5 upbm affinity estimate (log intensity, higher = more binding, comparable within an allelic series)"
same,binding signal,[2],"11.4 upbm affinity estimate (log intensity, higher = more binding, comparable within an allelic series)"
same,binding signal,[3],"11.6 upbm affinity estimate (log intensity, higher = more binding, comparable within an allelic series)"
ACAAGTAC,binding signal,[1],"12.5 upbm affinity estimate (log intensity, higher = more binding, comparable within an allelic series)"
same,binding signal,[4],"12.9 upbm affinity estimate (log intensity, higher = more binding, comparable within an allelic series)"
same,binding signal,[5],"11.6 upbm affinity estimate (log intensity, higher = more binding, comparable within an allelic series)"
same,binding signal,[3],"12.9 upbm affinity estimate (log intensity, higher = more binding, comparable within an allelic series)"
GCCATTAA,binding signal,[6],"12.3 upbm affinity estimate (log intensity, higher = more binding, comparable within an allelic series)"
GCTTGGCC,binding signal,[6],"10.1 upbm affinity estimate (log intensity, higher = more binding, comparable within an allelic series)"
CACGGGGG,binding signal,[7],"7.67 upbm affinity estimate (log intensity, higher = more binding, comparable within an allelic series)"
same,binding signal,[8],"7.96 upbm affinity estimate (log intensity, higher = more binding, comparable within an allelic series)"
CGGAGGGA,binding signal,[7],"7.87 upbm affinity estimate (log intensity, higher = more binding, comparable within an allelic series)"
same,binding signal,[8],"8.03 upbm affinity estimate (log intensity, higher = more binding, comparable within an allelic series)"
same,binding signal,[9],"9.02 upbm affinity estimate (log intensity, higher = more binding, comparable within an allelic series)"
same,binding signal,[10],"9.3 upbm affinity estimate (log intensity, higher = more binding, comparable within an allelic series)"
GCCGCAGC,binding signal,[11],"9.27 upbm affinity estimate (log intensity, higher = more binding, comparable within an allelic series)"
same,binding signal,[12],"9.25 upbm affinity estimate (log intensity, higher = more binding, comparable within an allelic series)"
same,binding signal,[13],"9.2 upbm affinity estimate (log intensity, higher = more binding, comparable within an allelic series)"
same,binding signal,[14],"6.7 upbm affinity estimate (log intensity, higher = more binding, comparable within an allelic series)"
same,binding signal,[15],"9.23 upbm affinity estimate (log intensity, higher = more binding, comparable within an allelic series)"
same,binding signal,[16],"6.73 upbm affinity estimate (log intensity, higher = more binding, comparable within an allelic series)"
same,binding signal,[17],"9.18 upbm affinity estimate (log intensity, higher = more binding, comparable within an allelic series)"
same,binding signal,[18],"9.21 upbm affinity estimate (log intensity, higher = more binding, comparable within an allelic series)"
same,binding signal,[19],"9.18 upbm affinity estimate (log intensity, higher = more binding, comparable within an allelic series)"
same,binding signal,[20],"6.7 upbm affinity estimate (log intensity, higher = more binding, comparable within an allelic series)"
same,binding signal,[21],"9.47 upbm affinity estimate (log intensity, higher = more binding, comparable within an allelic series)"
ACGCATTA,binding signal,[11],"11.6 upbm affinity estimate (log intensity, higher = more binding, comparable within an allelic series)"
same,binding signal,[19],"10.9 upbm affinity estimate (log intensity, higher = more binding, comparable within an allelic series)"
CCCTTCCG,binding signal,[12],"9.35 upbm affinity estimate (log intensity, higher = more binding, comparable within an allelic series)"
same,binding signal,[21],"9.49 upbm affinity estimate (log intensity, higher = more binding, comparable within an allelic series)"
GCCAGGGC,binding signal,[5],"9.13 upbm affinity estimate (log intensity, higher = more binding, comparable within an allelic series)"
CCCCCTGA,binding signal,[14],"6.45 upbm affinity estimate (log intensity, higher = more binding, comparable within an allelic series)"
same,binding signal,[16],"6.47 upbm affinity estimate (log intensity, higher = more binding, comparable within an allelic series)"
same,binding signal,[20],"6.49 upbm affinity estimate (log intensity, higher = more binding, comparable within an allelic series)"
CCCCCTGC,binding signal,[9],"8.96 upbm affinity estimate (log intensity, higher = more binding, comparable within an allelic series)"
same,binding signal,[10],"8.92 upbm affinity estimate (log intensity, higher = more binding, comparable within an allelic series)"
CGGGCACG,binding signal,[22],"8.22 upbm affinity estimate (log intensity, higher = more binding, comparable within an allelic series)"
CGCCTGCC,binding signal,[23],"8.19 upbm affinity estimate (log intensity, higher = more binding, comparable within an allelic series)"
same,binding signal,[24],"8.35 upbm affinity estimate (log intensity, higher = more binding, comparable within an allelic series)"
same,binding signal,[7],"7.81 upbm affinity estimate (log intensity, higher = more binding, comparable within an allelic series)"
same,binding signal,[25],"8.31 upbm affinity estimate (log intensity, higher = more binding, comparable within an allelic series)"
same,binding signal,[8],"8.15 upbm affinity estimate (log intensity, higher = more binding, comparable within an allelic series)"
same,binding signal,[5],"9.32 upbm affinity estimate (log intensity, higher = more binding, comparable within an allelic series)"
same,binding signal,[26],"7.68 upbm affinity estimate (log intensity, higher = more binding, comparable within an allelic series)"
same,binding signal,[9],"9.1 upbm affinity estimate (log intensity, higher = more binding, comparable within an allelic series)"
same,binding signal,[27],"7.56 upbm affinity estimate (log intensity, higher = more binding, comparable within an allelic series)"
same,binding signal,[28],"7.07 upbm affinity estimate (log intensity, higher = more binding, comparable within an allelic series)"
same,binding signal,[29],"7.74 upbm affinity estimate (log intensity, higher = more binding, comparable within an allelic series)"
same,binding signal,[10],"9.19 upbm affinity estimate (log intensity, higher = more binding, comparable within an allelic series)"
same,binding signal,[30],"7.77 upbm affinity estimate (log intensity, higher = more binding, comparable within an allelic series)"
same,binding signal,[31],"7.24 upbm affinity estimate (log intensity, higher = more binding, comparable within an allelic series)"
same,binding signal,[32],"7.7 upbm affinity estimate (log intensity, higher = more binding, comparable within an allelic series)"
same,binding signal,[33],"7.15 upbm affinity estimate (log intensity, higher = more binding, comparable within an allelic series)"
CCGAGGGC,binding signal,[23],"7.98 upbm affinity estimate (log intensity, higher = more binding, comparable within an allelic series)"
same,binding signal,[24],"8.24 upbm affinity estimate (log intensity, higher = more binding, comparable within an allelic series)"
same,binding signal,[7],"8.14 upbm affinity estimate (log intensity, higher = more binding, comparable within an allelic series)"
same,binding signal,[25],"8.11 upbm affinity estimate (log intensity, higher = more binding, comparable within an allelic series)"
same,binding signal,[8],"8.07 upbm affinity estimate (log intensity, higher = more binding, comparable within an allelic series)"
same,binding signal,[34],"7.12 upbm affinity estimate (log intensity, higher = more binding, comparable within an allelic series)"
same,binding signal,[35],"9.49 upbm affinity estimate (log intensity, higher = more binding, comparable within an allelic series)"
same,binding signal,[36],"10.3 upbm affinity estimate (log intensity, higher = more binding, comparable within an allelic series)"
same,binding signal,[37],"9.42 upbm affinity estimate (log intensity, higher = more binding, comparable within an allelic series)"
same,binding signal,[38],"9.43 upbm affinity estimate (log intensity, higher = more binding, comparable within an allelic series)"
same,binding signal,[39],"10.3 upbm affinity estimate (log intensity, higher = more binding, comparable within an allelic series)"
same,binding signal,[40],"7.2 upbm affinity estimate (log intensity, higher = more binding, comparable within an allelic series)"
